# Results published in PubChem BioAssay AID430 (Sanford-Burnham Center for Chemical Genomics, 2006).
# In all, about 63,000 compounds went through this assay and about 1,100 (1.7%) were called active. The full list was thinned out, with actives kept by preference. Potency and affinity values are given separately. Unmarked numbers belong to inactive results. Rule as the data show it: active = cytotoxicity above about 50%; inactive = the rest.
# Assay: HPDE-C7 pancreatic duct cell viability loss – fluorescence, HTS (AID 430);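 also: cells exposed to compound for 48 hours before viability readout; 0% = vehicle and 100% = reference cytotoxic drug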
# Details: HPDE-C7 pancreatic duct cells viability, at 10 µM, hits give high values
row,Structure (SMILES),cytotoxicity
1,COC(=O)c1c(NC(=O)CN2CCCC(C)C2)c2c(C)cccc2n1C (stereo not given),-3.9%
2,Cc1cccc2cc(COC(=O)c3ccccn3)c(=O)[nH]c12,-10.7%
3,COC(=O)CSc1nnc(CSc2nc(C)cc(C)n2)n1Cc1ccco1,-2.1%
4,c1cncc(-c2nn3cnnc3s2)c1,3.2%
5,CCN(CC)C(C(=O)Nc1ccc2c(c1)OCO2)c1ccccc1 (stereo not given),5%
6,CCOC(=O)N1CCN(C(=O)CSc2nnc(-c3ccc(C(C)(C)C)cc3)o2)CC1,2.6%
7,O=C(CSCc1ccco1)c1cccs1,-7.2%
8,O=C1COc2ccc3ccccc3c2CN1,-6.8%
9,CCOc1ccc(-c2cc(CCCC(=O)NCc3cccnc3)no2)cc1,-0.4%
10,O=C(OCC#CCSc1nc2ccccc2s1)c1ccco1,-5.2%
11,Cc1c(C(=O)NCCC2=CCCCC2)oc2ccc(S(=O)(=O)N3CCC4(CC3)OCCO4)cc12,35.3%
12,Cc1ccc(-c2cn3cccnc3n2)cc1NC(=O)c1c(-c2ccccc2Cl)noc1C,40.2%
13,O=C(OCC(=O)N1CCN(C(=O)COC(=O)c2ccncc2)CC1)c1ccncc1,-7.9%
14,CCOc1ccc(NC(=O)c2ccccc2NC(=O)CN2CCN(C(C)=O)CC2)cc1,-0.6%
15,COCCn1c(SCC(=O)N2CCCC2)nnc1-c1ccoc1C,5.7%
16,Cc1csc(NC(=O)CSc2nc(C)cs2)n1,3.7%
17,COc1ccc(C(C#N)N2CCCCC2)cc1OC (stereo not given),-1.7%
18,O=C1c2ccccc2C(=O)N1CCc1nc2ccccc2c(=O)n1CCCn1ccnc1,-20.5%
19,N#C/C(=C\c1ccco1)Sc1nc2ccccc2s1,54.9% (active)
20,CC1(C)Cc2c(C#N)c(SCc3ccccc3)nc(N3CCOCC3)c2CO1,18.9%

row,Structure (SMILES),cytotoxicity
1,O=C(Cc1cccs1)Nc1cccc(C(=O)Nc2ccco2)c1,54.2% (active)
2,Fc1ccc2[nH]c3c(N4CCN(C5CCCCC5)CC4)ncnc3c2c1,10.6%
3,CCOP(=O)(c1ccc(N(C)C)cc1)C(O)c1cc(OC)c(OC)c(OC)c1 (stereo not given),5.9%
4,CCCCCCNC(=O)C(C#N)c1nc2ccccc2nc1N1CCOCC1 (stereo not given),20.3%
5,c1ccc(Cn2ncc3c(NCc4ccco4)ncnc32)cc1,8.9%
6,COc1ccc(-c2nnc(NC(=O)c3ccc(S(=O)(=O)N4CCCc5ccccc54)cc3)o2)cc1,53.1% (active)
7,Clc1ccccc1-c1nnc2sc(-c3ccco3)nn12,-6.1%
8,Cc1cc(C(=O)N2CCN(Cc3ccc4c(c3)OCO4)CC2)on1,0.3%
9,O=C(Nc1ccccc1)N(Cc1cccs1)C1CCCC1,-7.6%
10,COc1ccccc1-c1cc(C(=O)Nc2cc(C)on2)no1,-2.8%
11,COc1ccccc1OCCCCNCCO,-0.7%
12,CCOC(=O)c1c(C)n(C)c2cc(Br)c(C(=O)OC)cc12,9.9%
13,c1ccc(Nc2nc(N3CCCCC3)nc(N3CCNCC3)n2)cc1,71.8% (active)
14,COc1ccc(-n2nnnc2S(=O)(=O)CC(=O)N2CCCCC2)cc1,76.4% (active)
15,COc1ccc(S(=O)(=O)Cc2ccc(C(=O)N3CCN(c4cccc(C)c4C)CC3)o2)cc1,57% (active)
16,CC(=O)Nc1ccc(S(=O)(=O)NC(CC(=O)N(C)Cc2ccccc2)C(C)C)cc1 (stereo not given),-7.1%
17,CN(C)S(=O)(=O)n1cnc(-c2ccccc2)c1-c1ccccc1,-7.9%
18,Cc1ccc(OCCn2c(C)c(/C=N/n3cnnc3)c3ccccc32)cc1,41%
19,COc1cc2nc(SCC(=O)NCc3ccco3)n(Cc3ccc(Cl)cc3)c(=O)c2cc1OC,50.9% (active)
20,C=CCn1c(NCCO)nc2sc3c(c2c1=O)CCC3,62.9% (active)

row,Structure (SMILES),cytotoxicity
1,Cn1c(=O)[nH]c(=O)c2c1nc(N1CCOCC1)n2CC(O)COc1ccccc1 (stereo not given),-10.9%
2,C(=C\CSc1nnnn1-c1ccccc1)/CSc1nnnn1-c1ccccc1,-4.4%
3,CCCc1[nH]nc2c1C1(C(=O)N(C(C)C)c3ccccc31)C(C#N)=C(N)O2 (stereo not given),-41.8%
4,CCOc1cc(C(=O)N2CCc3cc(OC)c(OC)cc3C2)ccc1OC(F)F,82.5% (active)
5,COc1ccccc1-n1c(SC)nc(O)cc1=O,4.6%
6,O=C(O)Cn1cc(C(=O)c2cccs2)c2ccccc21,-14%
7,O=C(Nc1ccccc1)c1ccc(S(=O)(=O)NCc2ccco2)cc1,-0.2%
8,CCCOC(=O)c1ccc(-c2c(C)noc2-c2ccc(OC)cc2O)o1,-2.8%
9,O=S(=O)(c1ccccc1Cl)N1CCCC(c2nc(-c3cccnc3)no2)C1 (stereo not given),2%
10,COc1cc(CNc2ccc(C)c(C)c2)cc(OC)c1OC,46.9%
11,CCOC(=O)N1CCN(C(=O)CCc2c(C)nc3c(c(C)nn3-c3ccc(C)c(C)c3)c2C)CC1,-7.7%
12,C=CCOc1nc2c(c(=O)n(C)c(=O)n2C)n1Cc1ccc(Cl)cc1Cl,-22.3%
13,COCc1nnc(NC(=O)c2ccc(S(=O)(=O)N3CCCCCC3)cc2)o1,3.2%
14,Cn1c(=O)c2c(nc(SCCN3CCOCC3)n2Cc2ccc(F)cc2)n(C)c1=O,3.9%
15,O=C(NCc1ccco1)c1cc2ccccc2c(=O)o1,-3.4%
16,CCCn1c(C)nc2c(c1=O)c1nc3ccccc3nc1n2-c1ccc2c(c1)OCCO2,51.4% (active)
17,CCN(CC)CCN1C(=O)C(=O)/C(=C(/O)c2cnn(-c3ccccc3)c2C)C1c1cccnc1 (stereo not given),0.2%
18,COc1ccccc1Oc1ccc(S(=O)(=O)N2CCOCC2)cc1S(=O)(=O)N1CCOCC1,-10.8%
19,CN1CCN(c2ncnc3c2sc2nc(N4CCCC4)c4c(c23)CC(C)(C)OC4)CC1,-7.2%
20,CC(=O)Nc1ccc(-n2c(C)nc(=O)c(-c3ccccc3)c2C)cc1,2.9%
